# Bcl-xL primary: inhibitors of human Bcl-xL, primary screen, biochemical, fluorescence polarization, HTS. Bcl-2-like protein 1 (Homo sapiens), Q07817. AID 2129, 2009. 320,000 compounds, 0.7% hits. GST-Bcl-xL / FITC-Bim BH3 peptide fluorescence polarization. inhibition, % at 10.9 µM;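 active = inhibition above the mean of all tested compounds plus 3 SD, cutoff set per campaign, cut at about 30% in these data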;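 also: 0% = DMSO wells and 100% = unlabeled Bim-BH3 peptide competitor; inhibitors lower millipolarization by displacing the labeled peptide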
# GLD-1 TGE inh: GLD-1/TGE RNA complex disruptors, primary screen, biochemical, fluorescence polarization. inhibition, % at 5.96 µM. 320,000 compounds, 0.44% hits. Female germline-specific tumor suppressor gld-1 (Caenorhabditis elegans), Q17339. AID 2280, 2010. purified GLD-1 + fluorescein TGE RNA;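 active = percent inhibition above a per-plate cutoff, the plate mean of test compounds plus 3 SD, cut at about 30% in these data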;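 also: 0% = DMSO wells with GLD-1 and probe and 100% = wells lacking GLD-1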
# MEX-5 binding: MEX-5 zinc finger RNA-binding disruptors – biochemical, C. elegans, fluorescence polarization, MLPCN library, primary screen. MEX-5/FITC-TCR2 RNA binding; stronger effect = lower value. 300,000 compounds, 0.38% hits. activity score (negative = inhibition of binding), % at 10 µM;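 active = inhibition past about -25% in most replicates, and total fluorescence under double the plate's negative control median, limit read from the data; inconclusive = replicates evenly split on the limit, or fluorescence at least double controls; inactive = too little inhibition in most replicates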;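 also: 0% = DMSO and -100% = 5 µM competing unlabeled TCR2 RNA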
# Target sequence (Q9XUB2 whole entry, looked up): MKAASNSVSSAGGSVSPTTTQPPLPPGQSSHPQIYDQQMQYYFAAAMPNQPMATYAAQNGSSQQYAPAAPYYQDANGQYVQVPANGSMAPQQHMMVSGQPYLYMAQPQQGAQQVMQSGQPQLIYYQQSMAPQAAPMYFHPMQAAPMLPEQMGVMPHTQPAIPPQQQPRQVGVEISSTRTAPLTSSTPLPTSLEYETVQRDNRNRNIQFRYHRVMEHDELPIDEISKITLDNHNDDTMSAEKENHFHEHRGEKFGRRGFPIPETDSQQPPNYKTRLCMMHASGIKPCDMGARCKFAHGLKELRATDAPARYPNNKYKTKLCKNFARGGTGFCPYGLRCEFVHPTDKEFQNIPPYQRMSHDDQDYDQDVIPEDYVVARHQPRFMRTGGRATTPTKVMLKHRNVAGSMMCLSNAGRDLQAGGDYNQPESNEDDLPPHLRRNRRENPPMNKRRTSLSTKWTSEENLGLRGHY
# EBV gp42 inh: Epstein-Barr virus gp42 inhibitors, primary screen, biochemical, uHTS, fluorescence polarization. Fluorescence polarization binding assay, mP read-out. inhibition, % (tested at 21.74 µM). 220,000 compounds, 0.42% hits. AID 1085, 2008; in the data active = inhibition above about 50%
# MCL1-BIM inh: inhibitors of MCL1 binding to BIM-BH3, primary screen, biochemical, fluorescence polarization. Induced myeloid leukemia cell differentiation protein Mcl-1 (Homo sapiens), Q07820. GST-MCL1 / FITC-Bim-BH3 fluorescence polarization. inhibition, % at 10.9 µM. 320,000 compounds, 0.68% hits;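 active = inhibition above the mean inhibition of all tested compounds plus 3 SD, set per campaign, cut at about 40% in these data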;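 also: 0% = DMSO wells and 100% = unlabeled Bim-BH3 peptide control; higher means more loss of mP so more displacement of Bim peptide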
# BCLXL inh confirm: Bcl-xL inhibitors blocking Bim BH3 binding, confirmation, counter-screen for MCL1 inhibitor project, biochemical, fluorescence polarization; shares compounds with MCL1-BIM inh; GST-Bcl-xL / FITC-Bim BH3 peptide FP binding; inhibition, % at 10.9 µM; 1,700 compounds, 54% hits;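 active = inhibition above a cutoff equal to the mean inhibition of all tested compounds plus 3 SD, cut at about 30% in these data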;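 also: 0% = DMSO wells and 100% = unlabeled Bim BH3 control peptide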
# MCL1 BIM confirm: inhibitors of MCL1 binding to BIM-BH3, confirmation, biochemical, fluorescence polarization, triplicate | shares compounds with MCL1-BIM inh | GST-MCL1 / FITC-Bim-BH3 fluorescence polarization | inhibition, % at 10.9 µM | 1,700 compounds, 61% hits | AID 2168, 2009;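 active = inhibition above the average of all tested compounds plus 3 SD, cut at about 40% in these data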;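 also: 0% = DMSO wells and 100% = unlabeled Bim-BH3 control peptide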
# Active calls of the source: *; ? = inconclusive; · = no result given; + = active, no number. Most compounds without a hit are left out; they make up all but 1.3% or so of the library.
SMILES,Bcl-xL primary,GLD-1 TGE inh,MEX-5 binding,EBV gp42 inh,MCL1-BIM inh,BCLXL inh confirm,MCL1 BIM confirm
CCOc1cc(/C=C(/C#N)c2nc3ccccc3[nH]2)ccc1Oc1ccc([N+](=O)[O-])cn1,-4,-3,0,-7,1,·,·
COc1cccc(OC)c1C(=O)Nc1ccc(S(=O)(=O)N2CCCCC2)cc1,-7,-4,-4,·,-10,·,·
COc1cc2cc(CN(Cc3nnnn3Cc3ccco3)C3CCCCC3)c(=O)[nH]c2cc1OC,47*,30,-10,-1,60*,24,20
COc1ccccc1NS(=O)(=O)c1cccc(C(=O)NN=C2CCCC2)c1,3,-2,-3,2,5,·,·
C=CCn1c(SCC(=O)Nc2ccc3c(c2)CCC3)nc2ccccc2c1=O,-1,2,-1,-4,+,6,15
O=C(NN=Cc1ccc(O)cc1)c1ccccc1NS(=O)(=O)c1cccs1,·,14,·,·,·,·,·
CCN(C(=O)CSC1=Nc2ccccc2C2CC=NN12)C1CCS(=O)(=O)C1 (stereo unspecified),8,-2,-1,0,7,·,·
O=C(CN1C(=O)/C(=C\c2ccco2)SC1=S)Nc1ccc(O)cc1C(=O)O,46*,-1,-11,·,76*,23,38
COc1cc(N2CCCC2)ccc1C=O,7,2,0,-10,0,·,·
CN(C)c1nc(-c2cn(CCC#N)c3ccccc23)cs1,65*,34*,-5,·,69*,34*,49*
CC(=O)c1cc(NC(=O)c2cccc(C(F)(F)F)c2)c(=O)oc1C,8,-7,-1,-4,5,·,·
CC(C)N1CCN(Cc2cc3ccccc3[nH]2)CC1CCO (stereo unspecified),0,3,1,·,-3,·,·
CCOC(=O)C1(Cc2cccc(Cl)c2)CCCN(C(=O)c2c(CC)noc2C)C1 (stereo unspecified),6,4,1,·,42*,4,1
Cc1cccn2c(=O)c(C=O)c(N3CCN(c4ccccc4)CC3)nc12,37*,0,-9,11,60*,39*,49*
CC(C)C1Cc2c(C#N)c(N)sc(=S)c2CO1 (stereo unspecified),67*,66*,2,20,64*,23,17
O=C1c2cccc3c(N4CCCCC4)ccc(c23)C(=O)N1c1ccccn1,122*,161*,-69*,129*,172*,154*,179*
Fc1ccc(-c2nnsc2Sc2ccccn2)cc1,-2,6,1,-5,0,·,·
O=S(=O)(c1cccs1)N1CN(Cc2ccco2)c2nc3ccccc3nc21,156*,140*,-6,12,172*,25,24
O=C(O)c1cccc(-n2cccc2/C=C\[N+](=O)[O-])c1,13,14,-13,-8,18,·,·
Cc1onc(-c2ccccc2)c1C(=O)/C=C/N(C)C,5,11,1,-1,6,·,·
Cc1ccc(/C=c2\sc3nc(-c4ccco4)nn3c2=O)o1,25,-2,-9,11,58*,45*,72*
Cc1oc2c(O)c(O)ccc2c(=O)c1-c1ccc(Cl)cc1,25,1,-1,·,43*,58*,81*
CN(C)CCn1nnnc1SCC1=C(C(=O)O)N2C(=O)[C@@H](NC(=O)Cc3csc(N)n3)[C@H]2SC1,37*,19,·,·,51*,28,36
O=C(CN1C(=O)COc2ccccc21)NCCN1CCOCC1,3,5,0,·,-7,·,·
CCCCCCn1c(=O)[nH]c2nc3cc(N)ccc3nc2c1=O,187*,187*,-49*,148*,+,171*,198*
SMILES,Bcl-xL primary,GLD-1 TGE inh,MEX-5 binding,EBV gp42 inh,MCL1-BIM inh,BCLXL inh confirm,MCL1 BIM confirm
COCCC(=O)N1CCC(C(=O)Nc2ccc(Oc3ccccc3)nc2)CC1,2,4,-1,·,0,·,·
O=C(O)c1cccc(-n2cccc2/C=C/[N+](=O)[O-])c1,44*,20,-36*,2,72*,41*,58*
Cc1cc(F)ccc1S(=O)(=O)Nc1ccccc1C(=O)NCc1ccccn1,-8,0,-2,-8,0,·,·
CCOc1ccc(N2CC(C(=O)N3CCN(c4ccccn4)CC3)CC2=O)cc1 (stereo unspecified),-3,-6,-2,·,-7,·,·
COCCNC(=O)C1CC(=O)N(c2ccc(OC)cc2)C1c1ccc(OC)cc1 (stereo unspecified),9,-9,1,1,9,·,·
CC1(c2ccc3noc(-c4ccc(F)cc4)c3c2)OCCO1,74*,89*,-7,86*,83*,78*,111*
Cc1ccc[n+](-c2nc([O-])sc2C=O)c1,173*,156*,·,142*,+,169*,+
CCOC(=O)c1c(NC(=O)CC2Sc3ccc(C(F)(F)F)cc3NC2=O)sc(C)c1C (stereo unspecified),8,7,-1,-3,9,·,·
O=C1CCCC(O)=C1N=Nc1ccc(C(=O)O)cc1,8,-2,-26*,4,41*,4,9
COc1ccc(/C=C/C(=O)NC(=S)Nc2cc([N+](=O)[O-])ccc2O)cc1OC,7,0,0,17,41*,15,28
N#Cc1c(N2CCCC(O)C2)nc(N)c2c(N)nc3c(c12)CC(=O)N3C12CC3CC(CC(C3)C1)C2 (stereo unspecified),28,12,·,-21,54*,18,22
CC(=O)c1cc2cc(O)ccc2o1,-8,-2,·,-23,-13,·,·
CC(C)c1ccc[n+](-c2nc([O-])sc2C=O)c1,8,3,-4,-7,3,·,·
COc1cccc(C(=O)OCC(=O)Nc2sc3c(c2C(N)=O)CCC3)c1O,21,-5,·,·,50*,24,45*
CCOC(=O)c1ccc2c(c1)C1C=CCC1C(C(=O)O)N2 (stereo unspecified),64*,23,·,84*,113*,54*,97*
S=C(NCCCn1ccnc1)Nc1cccc(Cl)c1,4,-1,6,-11,8,·,·
Nc1ccccc1C(=O)Nc1cccc2ccccc12,·,·,2,·,·,·,·

# Screens deposited in PubChem BioAssay by several laboratories.
